The record followed here is ChEMBL document CHEMBL3988442, “University of Dundee, Small-Polar-MMV Screening Library” (2021).

The whole screen tested about 48,000 compounds, of which about 13,000 (27%) showed an effect of 50% or more. The list shows a part of the results.

In this experiment the test system is Wolbachia pipientis. The experiment is described as follows: Anti-Wolbachia Cell-Based Screen. Format: functional. More on the design: scale not given: in the data most compounds retested in dose-response had high values. Particulars: 5 µM.
As for `O=C(NCC1CCCN1Cc1ccccc1)NCC1(O)CCC1` (configuration not stated), the “Percent Effect” value is recorded as 10.62%.
For `CC(C)CN1CCn2c(COCc3cccnc3)nnc2C1.O=C(O)C(F)(F)F.O=C(O)C(F)(F)F` the value was -7.115%; for `O=c1c2cnc(N3CCOCC3)nc2ccn1-c1ccccc1`, 4.201%.
In the case of `CCO[C@H]1CC[C@H]2[C@H]1OCCN2C(=O)c1nn(C)c2ccccc12` it was 108.7%.
For `CN(Cc1nccn1C)C(=O)c1cccc(CCC(C)(C)O)c1`, the “Percent Effect” value is on record as -1.939%.
For `CCNc1cc2c(nn1)CCN(C(=O)CCc1c(C)noc1Cl)C2` the value was 92.82%.
`CC(C)N1CCc2ncn(C)c2C1C(=O)N1CCOCC1.O=C(O)C(F)(F)F` (configuration not stated): the “Percent Effect” value is -11.58%.
In the case of `O=C1CC(c2ncc(-c3ccc4c(c3)OCCO4)[nH]2)CN1C1CCCC1` (configuration not stated) it was 12.43%; in that of `COc1ccc(F)cc1C(C(=O)O)N1CCCN(C2CCCC2)CC1` (configuration not stated), 11.4%.
For `CC1CCCN(CCNC(=O)c2ccn(-c3ccc(F)cc3)n2)C1` (configuration not stated) the value was 89.11%; for `CC(C)OCc1cccc(NC(=O)N2CCCC(CCC(N)=O)C2)c1` (configuration not stated), -9.131%.
In the case of `COC[C@@H]1CCC[C@@]12CN(C(=O)N1CCCC1)CCO2` it was 87.5%; in that of `CN(Cc1ccc(CCC(C)(C)O)cc1)Cc1cccnc1`, -22.62%.
Regarding `Cc1nnsc1C(=O)NCc1cccnc1N(C)Cc1ccccc1`, the “Percent Effect” value is reported as -7.662%.
Consider `O=C(Nc1ccccc1)N1C[C@H]2C[C@H](C(=O)N3CCCC3)[C@@H](C1)O2`, for which the “Percent Effect” value amounted to 100.5%.
Consider `COc1ccc2c(ccn2CC(=O)Nc2n[nH]c(CC(C)C)n2)c1`, for which the “Percent Effect” value amounted to 220.2%.
For `Cc1cc(C(=O)N2CCC(c3nccn3CCCN(C)C)CC2)no1` the value was 1.64%; for `O=C(O)C(F)(F)F.O=C([C@@H]1COC[C@H]2CN(C3CCOCC3)C[C@H]21)N1CCCO1`, 1.407%.
For `CC(C)Nc1nc(N2CCCC2)nc2c1CCN(S(C)(=O)=O)CC2.O=C(O)C(F)(F)F.O=C(O)C(F)(F)F` the value was 110.6%; for `O=C(CN1CCCC1Cn1cccn1)NCCOc1cccc(F)c1` (configuration not stated), 99.45%.
As to `COc1ccc(NC(C)C(=O)NCCc2cccs2)cc1F` (configuration not stated), the “Percent Effect” value is on record as -5.142%.
Turning to `COc1ccccc1CCNC(=O)CNC1CCc2nc(C)nn2C1` (configuration not stated), the “Percent Effect” value is -4.852%.
On to `CNC(=O)CN1CCOCC2(CCCN(CCc3ccccc3)C2)C1.O=C(O)C(F)(F)F.O=C(O)C(F)(F)F` (configuration not stated), for which the “Percent Effect” value worked out at 95.77%.
For `CC(=O)N1CCC(C(=O)NCCN2CCCCC2)CC1` the value was 12.8%.
In the case of `CC(=O)N1CCN([C@@H]2CN(C(=O)c3ccccc3)C[C@H]2O)CC1` it was 163.7%.
In the case of `CCCN1CCC(NC(=O)c2ccc(F)cc2I)CC1`, the “Percent Effect” value is given as 3.516%.
`O=C(c1cncc(Br)c1)N1CCC(O)(Cn2ccc3ccncc32)CC1`: the “Percent Effect” value is reported as -1.363%.
As to `Cc1nc(C)n(CC2CCCN(Cc3nc(C)c(C)o3)C2)n1` (configuration not stated), the “Percent Effect” value stood at 2.327%.
For `CC(=O)NCCC(=O)NCCCOc1c(C)cccc1C` the value was 1.2%; for `CC(C)CC(CCO)CNC(=O)N1CCOC2(CCCC2)C1` (configuration not stated), 9.888%; for `O=C(c1ccoc1)N1CCC2(CCCN(c3ncc(F)cn3)C2)C1` (configuration not stated), 105.6%.
For `CC(C)c1nnc2n1CCN(CC(=O)N1CCc3ccccc3C1)C2` the value was 2.244%; for `O=C(NCc1ccccc1)NCc1nc(-c2ccncc2)n[nH]1`, 100.9%.
In the case of `Cc1noc(C2CCN(C(=O)CCNc3ncccn3)CC2)n1` it was 14.51%.
As to `Cc1nc(N2CCCC2)nc2c1CCN(Cc1ccsc1)CC2.O=C(O)C(F)(F)F`, the “Percent Effect” value is recorded as 4.858%.
With `COc1cc(OC)c(CNC(=O)NCC(=O)N(C)C)c(OC)c1`, the “Percent Effect” value was -14.89%.
On to `CC(=O)c1ccc(NC(=O)NCc2cccc(N(C)C)n2)cc1C`, for which the “Percent Effect” value is -13.49%.
For `CCN(CC)C(CNCc1ccc(C)o1)c1ccco1` (configuration not stated) the value was 6.767%; for `O=C(NCCc1ccc(Cl)cc1)c1coc(CN2CCOCC2)c1`, -3.788%; for `COCC(C)NC(=O)c1cc(Br)c2c(c1)OCCO2` (configuration not stated), -1.818%.
Regarding `COc1cccc(C(=O)Nc2cc(CC(C)C)nn2C)c1`, the “Percent Effect” value is on record as -2.904%.
Take `CC(=O)N1CC2(CCN(C(=O)N(C)C)CC2)c2cc(C)ccc21`: the “Percent Effect” value is 1.573%.
For `CC(Cn1cccn1)NC(=O)NCCCN1CCCCCC1=O` (configuration not stated) the value was -6.235%.
For `CCCc1nc(C)c(C(=O)NCc2ccc(C)n2C)s1` the value was 17.26%.
For `CSC1=Nc2c(cnn2-c2ccc(C)cc2)C2=NCCCN12` the value was 111.5%; for `CC(C)c1nccn1C(C)C(=O)NC1CCOCC1` (configuration not stated), -4.368%; for `CS(=O)(=O)N1CCC2(COCc3cnc(-c4ccccc4)nc32)C1` (configuration not stated), 3.211%.
On to `CSc1ccc(CN(C(=O)c2cc(C)[nH]c(=O)c2)C2CC2)cc1`, for which the “Percent Effect” value is 12.75%.
In the case of `COCCNS(=O)(=O)c1ccc(CNc2ncccc2C#N)cc1` it was 18.7%; in that of `O=S(=O)(N1CCCCCC1)N1CCc2sccc2C1`, 4.086%.
Take `CC1(C)CNC(=O)c2nc(CCN3CCCCC3CO)[nH]c2C1` (configuration not stated): the “Percent Effect” value was -22.93%.
As to `CN(CCCc1nccn1C)C(=O)C1CCN(C(=O)C2CCCC2)CC1`, the “Percent Effect” value is given as -7.854%.
Consider `CCC(O)CN1CCN(C(=O)c2sccc2C2CC2)CC1` (configuration not stated), for which the “Percent Effect” value was 131.2%.
With `CNc1nc(CNC(=O)Nc2ccc(OC(C)C)cc2F)cs1`, the “Percent Effect” value is recorded as 6.813%.
For `Cc1ccc(S(=O)(=O)NCc2cnn(C)c2)c(F)c1` the value was 1.109%; for `c1ccc(-c2nccc(N3CCc4c(ncn4C4CC4)C3)n2)cc1`, -6.711%.
In the case of `COCCN1CC2(CCCN(C(=O)NCc3ccccc3)C2)CCC1=O` (configuration not stated) it was -41.75%; in that of `Cn1cc(N2CCCC(NCc3cccc4c3OCCCO4)C2)cn1` (configuration not stated), 5.522%.
Consider `CC(Oc1ccc(F)cc1)C(=O)N(CC(N)=O)C1CCCC1` (configuration not stated), for which the “Percent Effect” value came out at -8.353%.
Turning to `c1ccc(-c2cnc(CN3CCCC3Cn3cncn3)o2)cc1` (configuration not stated), the “Percent Effect” value was -9.309%.
For the compound `Cc1ccc2c(n1)N(Cc1cccnc1)CCN(C(=O)C1CCC1)C2.O=C(O)C(F)(F)F.O=C(O)C(F)(F)F`, the “Percent Effect” value is recorded as -8.761%.
For `c1cc(C2CN(C3CCCCC3)C2)n[nH]1` the value was 79.34%; for `CC(C)Cn1cncc1CNC(=O)c1cccc(Cn2cccn2)c1`, 0.1096%; for `Cn1cc(C2CCCN2C(=O)c2cn(-c3ccccc3)nn2)cn1` (configuration not stated), 82.94%.
In the case of `CS(=O)(=O)N1C[C@H]2CCCN(Cc3cccs3)[C@H]2C1.O=C(O)C(F)(F)F`, the “Percent Effect” value is on record as 3.048%.
In the case of `O=C(c1ccncc1)N1CCn2c(nnc2-c2ccccc2)C1` it was -8.4%; in that of `CN(C(=O)NCCCNc1ccccn1)C1CCS(=O)(=O)C1` (configuration not stated), -6.562%.
In the case of `Cc1nc(NCCSc2nnc(C)s2)c2cccnc2n1` it was -15.89%; in that of `CCN(Cc1ccoc1)Cc1nc(COC)no1`, -32.73%.
In the case of `Cc1cccc(NC(=O)CNC(=O)c2ccccc2F)c1` it was -4.999%.
In the case of `Cc1ncsc1CCC(=O)NCc1cc2n(n1)CCN(C(=O)N(C)C)C2`, the “Percent Effect” value is given as -5.05%.
For `O=C(O)C(F)(F)F.O=C1CO[C@@H]2CN(CC3CC3)C[C@H]2N1Cc1cccc(F)c1` the value was 2.959%; for `COc1ccc(CCC(=O)NC2CCC(O)CC2)cc1OC` (configuration not stated), -0.04658%; for `CC(=O)N[C@@H]1CN(c2nc(CO)cs2)C[C@H]1c1ccc(C)o1`, 5.445%.
As to `CC(=O)NCCNC(=O)c1cnc(C(C)(C)C)s1`, the “Percent Effect” value is on record as 109.1%.
Consider `Cc1cccc(N2CCN(CCNC(=O)c3ccnn3C)CC2)c1`, for which the “Percent Effect” value is 20.06%.
Take `CO[C@H]1CN(S(=O)(=O)c2ccc(F)cc2)C[C@@]12CCCO2`: the “Percent Effect” value was 187.7%.
`CC(C)c1nc2c(n1C)CCN(CC(=O)NCc1ccccn1)C2`: the “Percent Effect” value is on record as -5.66%.
With `Cc1nc(CN(C)C2CCN(CC(=O)N3CCOCC3)C2)no1` (configuration not stated), the “Percent Effect” value is -5.301%.
As to `CC(C)C(O)CNC(=O)CCCc1ccccn1` (configuration not stated), the “Percent Effect” value is given as -2.211%.
For `O=S(=O)(C1CC1)N1CCc2ncnc(N3CCOCC3)c2CC1` the value was 100.4%.
In the case of `Cc1cc(CC(=O)N2CCCC2c2nc(C(C)C)no2)on1` (configuration not stated) it was -3.815%; in that of `Cc1nc(C(C)C)sc1C(=O)N(C)Cc1cnn(C)c1`, -3.073%.
In the case of `CCCNc1ccc(C(=O)NCCc2ccc(Cl)cc2)cn1` it was 106.9%; in that of `N#CCc1ccc(OCC(=O)NS(=O)(=O)c2ccc(Cl)s2)cc1`, -0.9374%; in that of `CCCc1cc(=O)n(CC(=O)NC(C)C)c(-n2nc(C)cc2C)n1`, 152.6%.
As for `CNC(=O)c1cccc(NC(=O)c2ccnc(N(C)C)c2)c1C`, the “Percent Effect” value is -1.756%.
In the case of `CNC(=O)C1(CCCc2ccncc2)CCN1.O=C(O)C(F)(F)F` (configuration not stated) it was 127.6%; in that of `O=C(NCc1csc2ccccc12)NCC1(O)CCSC1` (configuration not stated), -14.62%.
Consider `Cc1cnc(NC2CCN(CC(=O)Nc3ccccc3)CC2)nc1C`, for which the “Percent Effect” value is 3.522%.
In the case of `CC(C)Oc1cccc(F)c1C(C(=O)O)N(C)Cc1ccon1` (configuration not stated) it was -4.815%; in that of `CNC(=O)C1CCN(C(=O)NCc2ccc(C)n2C)CC1`, -3.399%; in that of `CCN1CCN(C2CCN(Cc3cc(C)on3)CC2)C1=O`, -12.89%.
Take `CCC(=O)N1CCCC1c1nc(N(C)C)ncc1-c1ccc(Cl)cc1` (configuration not stated): the “Percent Effect” value was 84.51%.
In the case of `N#Cc1ccccc1CN1C[C@@H]2CC[C@H](C1)N(CC1CCC1)C2=O`, the “Percent Effect” value is reported as -9.781%.
In the case of `CCC1CN(C(=O)c2csc(-c3cnn(C)c3)n2)CCO1` (configuration not stated) it was 8.184%.
In the case of `Cc1nc(CCNC2CCN(Cc3ccccc3)C2)sc1C` (configuration not stated) it was -12.11%; in that of `Cc1ccc(CN2C[C@H]3C[C@H](C(=O)NCc4cccnc4)[C@@H](C2)O3)cc1`, 0.7721%.
For `CCC1CCN(CCn2cnc3c(C)csc3c2=O)CC1` the value was -5.154%; for `Cc1cc(C)cc(CN2CCN(Cc3ccc4nonc4c3)CC2=O)c1`, -1.635%.
With `CN(C)CCN1CCC2(CCN(C(=O)c3cccnc3)CC2)C1=O`, the “Percent Effect” value was determined as 114%.
With `O=C(CCc1cn[nH]c1)N1C[C@@H](CN2CCOCC2)C[C@H](CO)C1`, the “Percent Effect” value is on record as 10.13%.
In the case of `COCCCNS(=O)(=O)c1ccc(N2CCCCS2(=O)=O)cc1` it was 124.1%.
For `CCCN(C(=O)c1csnn1)C1CCCN(Cc2ccccc2)C1` (configuration not stated) the value was 2.292%.
Regarding `COc1ncccc1CNCc1c(C)nn(C)c1N(C)C`, the “Percent Effect” value is recorded as 96.94%.
For `CC(C)c1nc(/C=C/c2cnn(-c3ccc(Cl)cc3)c2)ncc1C(=O)O` the value was -7.437%; for `CC(C)N1CCC(Cc2cncc(-c3cccc(C(=O)O)c3)n2)CC1`, 108.9%.
